The experiment addresses AMP-activated protein kinase, AMPK (Homo sapiens) (UniProt P54646+O43741+P54619+Q9UGJ0+Q9Y478+Q13131+Q9UGI9). Nature of the experiment: AMP-dependent Kinase enzyme assay. An in vitro enzyme assay that detects ADP turnover that is directly proportional to AMPK activity. This uses naive AMPK that is activated during the assay with MK-8722. The format is functional. Also on record: scale not given: direction of the effect not stated beside the values. As to conditions: 30 µM.
In the case of `O=C(CC1CCCC1)NCCS(=O)(=O)N1CCN(c2ncccn2)CC1`, the Percent Effect was -1.03%.
As for `O=C1CCCCN1CCc1nc(C2(c3ccc(F)cc3)CCOC2)no1` (centres undefined), the figure is 0.752%; as for `CC(C)Cc1noc(CN(C)C2CCS(=O)(=O)C2)n1` (centres undefined), -4.29%.
In the case of `COc1ccccc1Oc1ncccc1CNC(=O)C1COC(=O)N1` (centres undefined) it was -13.1%; in that of `O=C(O)c1ccccc1-c1ccc(CN2CC(c3ccncn3)C2)o1`, 11.8%.
In the case of `COCc1ccccc1NC(=O)c1ccoc1` it was -4.58%.
On to `COc1cc(CN2CC[C@@H](N3CCCCCC3)[C@H](O)C2)cc(Cl)c1OC`, for which the Percent Effect turned out to be 13.6%.
In the case of `Cn1cc(NC(=O)N2CCCC2c2ccccn2)ccc1=O` (centres undefined) it was 40.9%.
As for `COC(=O)c1ccc(N(C(=O)c2ccncc2)C(C)C)c(C)c1`, the figure is -1.62%; as for `CCN(Cc1ccc(N(C)C)cc1)S(=O)(=O)c1cc(Br)ccc1OC`, -8.72%.
In the case of `COc1ccccc1CCNC(=O)N(C)C(C)CS(C)(=O)=O` (centres undefined) it was -5.38%.
On to `O=C(C1CCCO1)N1CCC(Cn2cc(C3CCCC3)nn2)CC1` (centres undefined), for which the Percent Effect came out at 3.98%.
In the case of `O=C(NC1CCCCC1)N1CCC(n2cc(-c3ccccn3)nn2)CC1` it was -1.68%; in that of `Cc1cc(C)c2[nH]c(C(=O)NCCN3CCOC3=O)c(C)c2c1`, 16.4%; in that of `CN(C)c1ncccc1N(C)C(=O)Cn1cc(-c2ccccc2)nn1`, -17.2%.
In the case of `CC(C)(CN1CCC2(CCOCC2)CC1)N1CCOCC1` it was -0.161%; in that of `CN(CCc1ccncc1)CCc1nccs1`, 1.48%; in that of `CNC(=O)c1cc(NC(=O)Nc2cnn(CC(C)C)c2)ccc1F`, -5.42%.
In the case of `Cc1c(C(=O)N2CCC(C(=O)c3nc4ccccc4s3)CC2)cnn1C` it was 9.2%.
Consider `CC(C)CN1C[C@@H](C(=O)O)C[C@@H](C(=O)NCc2ccncc2)C1`, for which the Percent Effect was -2.13%.
In the case of `O=C1CN([C@@H]2CC[C@@H](NS(=O)(=O)c3ccccc3)[C@H]2O)CCN1`, the Percent Effect amounted to 11.7%.
In the case of `COCCN(Cc1ccccc1)C(=O)c1cnn(C)c1C` it was 2.02%.
As for `CCCC(=O)NC1CCCN(Cc2cccs2)C1` (centres undefined), the figure is 5.79%; as for `Cc1nn(C)c(C)c1C1COCCN1C(=O)NC1CC1` (centres undefined), -1.36%; as for `COc1ccc(Cl)cc1C(C(=O)O)N1CCSCC1` (centres undefined), 3.31%.
On to `CCN(Cc1cnc(C)cn1)C1CCN(c2ccccc2)C1=O` (centres undefined), for which the Percent Effect is -4.52%.
As for `CCOc1ccc(Br)cc1S(=O)(=O)N(CC)Cc1ccc(N(C)C)cc1`, the figure is -7.47%.
As to `CC(C)COc1cncc(N(C)C2CCN(c3ncccn3)CC2)n1`, the Percent Effect was found to be 7.4%.
In the case of `Cc1c(C(=O)N(C)C)cccc1N(C)S(C)(=O)=O` it was 11.2%; in that of `CC(c1nc(C2CC2)no1)N1CCc2c(ncn2C2CC2)C1` (centres undefined), 11.4%; in that of `CC(CO)NC(=O)Nc1ccc(CC#N)cc1` (centres undefined), -1.29%.
In the case of `COc1cccc(-c2n[nH]cc2-c2nc(CN3CCCC3)no2)c1` it was -4.34%.
In the case of `CCc1nc(C)c(CN2CCOC(CCCC(C)C)C2)[nH]1` (centres undefined) it was -6.7%.
Turning to `OCCc1ncnn1Cc1cccc(Cl)c1`, the Percent Effect was 32.2%.
As for `COc1c(C(=O)NC(C)Cc2ccccc2Cl)c(C)nn1C` (centres undefined), the figure is 0.464%; as for `CCCc1nnc(N2CCN(C3CCCC3)CC2)o1`, 3.52%; as for `Cc1nccc(CNC(=O)NCCC(=O)N2CCCc3ccccc32)n1`, -8.67%.
Regarding `CN(Cc1nc2ccccc2n1C)C(=O)CCc1cscn1`, the Percent Effect was determined as 3.49%.
As for `Cc1nc(NC(=O)NCCCN2CCC(C(N)=O)CC2)sc1C`, the figure is 6.51%.

The record behind these values is ChEMBL document CHEMBL3988442, “University of Dundee, Small-Polar-MMV Screening Library” (2021).
